Source: PubChem BioAssay (Tox21)
Values joined by “and” are separate entries in the source; they are usually repeats but may differ in a detail not shown here. Equal entries are not always repeated. Results filed as inconclusive are left out. Entries that show only a call come without a potency. Where a structure was tested more than once in an assay, its records may differ in their call. Active and inactive are the calls of the source. Unless noted, the call rests on the fitted dose curve.

Key:
[1] = Nuclear factor erythroid 2-related factor 2/antioxidant responsive element (Nrf2/ARE) small molecule agonists: qHTS cell viability counter screen in human keratinocytes (AID 1919968; active means well fitted curve in the direction sought with a large enough effect in the repeat runs; an effect the other way counts as inactive or inconclusive; further: nearly all actives have a fitted effect of over 55% in size; further: potency means the concentration at half of the fitted maximal effect)
Procedure, shortened: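 Cells of the KeratinoSens line were plated at 1,500 per well and left for 5 h before compound transfer from DMSO stocks. After a 23 h incubation (37 C, 5% CO2), CellTiter-Fluor was added. Signal was taken as fluorescence intensity 1 h later.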

[2] = Nuclear factor erythroid 2-related factor 2/antioxidant responsive element (Nrf2/ARE) small molecule agonists: luciferase reporter gene qHTS assay in human keratinocytes (AID 1919969); further: nearly all actives have a fitted effect of over 35% in size; further: potency means the concentration at half of the fitted maximal effect
[3] = biological target: Gonadotropin-releasing hormone receptor (Homo sapiens) (UniProt P30968); assay: Human gonadotropin-releasing hormone receptor (GnRHR) small molecule agonists, calcium flux assay in GnRHR-HEK293 cells (AID 1920063); further: nearly all actives have a fitted effect of over 35% in size
Procedure, shortened: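 Compounds dissolved in DMSO are pin-transferred onto dye-loaded GnRHR-HEK293 cells, which were seeded 18 h before at 37 C/5% CO2. Calcium signal is read as fluorescence intensity at 1 s intervals for 3 min.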

[4] = biological target: KiSS-1 receptor (Homo sapiens) (UniProt Q969F8); assay: Human kisspeptin (KISS1R) small molecule agonists, calcium flux assay in KISS1R-HEK293 cells (AID 1920064; active means well fitted curve in the direction sought with a large enough effect in the repeat runs; an effect the other way counts as inactive or inconclusive)
Procedure, shortened: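 Cell line: HEK293, stable human KISS1R. Dye loading 1 h at 37 C after 18 h culture. Read: kinetic fluorescence, 480/540 nm, 3 min at 1 s intervals.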

[5] = G protein-coupled receptor (GPCR) small molecule agonists, calcium flux assay: HEK293 wild type cell line counter screen (AID 1920065)
Procedure, shortened: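 Tox21 10K compounds, 15 concentrations each in triplicate, pin-transferred in DMSO onto dye-loaded cells; kinetic read at 480/540 nm for 3 min, 1 s intervals.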

[6] = p53 small molecule agonists, cell-based qHTS assay with human liver microsomes: qHTS cell viability counter screen (AID 1963579); further: nearly all actives have a fitted effect of over 45% in size; further: potency means the concentration at half of the fitted maximal effect
Procedure, shortened: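 Cells carrying the p53 response-element beta-lactamase reporter are treated for 16 h at 37 C with test compounds in the presence of human liver microsomes and NADPH (both 0.5 mg/mL final); ATP-based CellTiter-Glo luminescence then reports viability.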

[7] = p53 small molecule agonists, cell-based qHTS assay with rat liver microsomes: qHTS cell viability counter screen (AID 1963580); further: nearly all actives have a fitted effect of over 45% in size; further: potency means the concentration at half of the fitted maximal effect
Procedure, shortened: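 Luminescent ATP readout (CellTiter-Glo, 30 min at room temperature) reports viability of p53RE-bla HCT-116 cells after 16 h at 37 C with test compounds under metabolic activation by rat liver microsomes and NADPH at 0.5 mg/mL final each.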

[8] = p53 small molecule agonists, cell-based qHTS assay: qHTS cell viability counter screen (AID 1963581); further: nearly all actives have a fitted effect of over 45% in size; further: potency means the concentration at half of the fitted maximal effect
Procedure, shortened: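 ATP content measured by luminescence in HCT-116 p53RE-bla cells treated 16 h at 37 C, same wells as the reporter screen.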

[9] = biological target: Beta-2 adrenergic receptor (Homo sapiens) (UniProt P07550); assay: Adrenergic beta2 receptor (ADRB2) small molecule antagonists, cell-based qHTS assay (AID 1963592); further: series mostly up to about 92 µM; nearly all actives have a fitted effect of over 50% in size
Procedure, shortened: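 Assay format: CHO-ADRB2 cells, 18-20hr seeding at 37C/5% CO2, then compound plus 1nM isoproterenol agonist mix for 0.5hr RT. Homogeneous time-resolved fluorescence cAMP detection after 1hr, expressed as 665/615 nm ratio.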

[10] = biological target: Beta-2 adrenergic receptor (Homo sapiens) (UniProt P07550); assay: Adrenergic beta2 receptor (ADRB2) small molecule agonists, cell-based qHTS assay (AID 1963593);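 further: CHO cells stably overexpressing human ADRB2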
Procedure, shortened: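 CHO cells stably over-expressing ADRB2 were plated overnight at 37C, then dosed with compounds plus a stimulation mix containing 100uM IBMX and 25uM Ro-20-1724 for 0.5hr at room temperature. cAMP was measured by HTRF competition, 1hr.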

[11] = biological target: D(2) dopamine receptor (Homo sapiens) (UniProt P14416); assay: Dopamine D2 receptor (DRD2) small molecule agonists, cell-based qHTS assay (AID 1963594); further: nearly all actives have a fitted effect of over 35% in size
Procedure, shortened: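 HEK293 cells stably expressing DRD2 were cultured 24 h at 37 C, then given Ro20-1724 (0.1 mM final) and compounds for 10 min at room temperature. NKH477 (200nM) was then added for 30 min. cAMP was read by HTRF.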

[12] = biological target: D(2) dopamine receptor (Homo sapiens) (UniProt P14416); assay: Dopamine D2 receptor (DRD2) small molecule antagonists, cell-based qHTS assay (AID 1963595; active means well fitted inhibition curve with a large enough effect in the signal ratio in the repeat runs, with a control signal flat; the % refers to the signal ratio)
Procedure, shortened: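 Antagonism was scored as restored cAMP in HEK293-DRD2 cells. These cells were stimulated with 200 nM NKH477 and 12 nM quinpirole for 30 min at room temperature, in the presence of 0.1 mM Ro20-1724.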

[13] = biological target: 5-hydroxytryptamine receptor 2A (Homo sapiens) (UniProt P28223); assay: 5-hydroxytryptamine receptor 2A (HTR2A) small molecule antagonists, cell-based qHTS assay (AID 1963586); further: nearly all actives have a fitted effect of over 45% in size
Procedure, shortened: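 CHO cells stably expressing human HTR2A were plated for 18 h at 37 C, then loaded with calcium dye for 1 h. Compounds were preincubated 5 min at room temperature before DOI (4 nM solution) was added. Kinetic fluorescence was read for 3 min.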

[14] = biological target: 5-hydroxytryptamine receptor 2A (Homo sapiens) (UniProt P28223); assay: 5-hydroxytryptamine receptor 2A (HTR2A) small molecule agonists, cell-based qHTS assay (AID 1963587); further: nearly all actives have a fitted effect of over 30% in size
Procedure, shortened: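 HTR2A-CHO cells, plated 18 h at 37 C/5% CO2, dye-loaded 1 h at 37 C; compounds in DMSO added by pin tool (agonist mode). Intracellular calcium flux read as kinetic fluorescence on FDSS over 2 min at 1 s intervals.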

[15] = biological target: Muscarinic acetylcholine receptor M1 (Homo sapiens) (UniProt P11229); assay: Cholinergic receptor muscarinic 1 (CHRM1) small molecule antagonists, cell-based qHTS assay (AID 1963588); further: nearly all actives have a fitted effect of over 40% in size
Procedure, shortened: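 Compounds were tested at 15 concentrations in three independent runs. Dye-loaded CHRM1-CHO cells were exposed 5 min at room temperature before stimulation by acetylcholine added at 50nM. Intracellular calcium was read kinetically on FDSS for 3 min.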

[16] = biological target: Muscarinic acetylcholine receptor M1 (Homo sapiens) (UniProt P11229); assay: Cholinergic receptor muscarinic 1 (CHRM1) small molecule agonists, cell-based qHTS assay (AID 1963589); further: nearly all actives have a fitted effect of over 35% in size
Procedure, shortened: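 Homogeneous fluorescence calcium flux, agonist mode. Human M1-expressing CHO cells; compound dosed at 15 concentrations, three independent runs; signal sampled every 1 sec.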

[17] = cAMP Responsive Elements (CRE) small molecule agonists, cell-based qHTS assay (AID 1963590)
Procedure, shortened: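 HEK 293T cells stably bearing CRE-bla were plated at 2,000 cells per well and rested 18 h. Compounds, positive controls or DMSO were added for 3 h at 37 C. LiveBLAzer B/G substrate was then loaded for 2 h at room temperature.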

[18] = cAMP Responsive Elements (CRE) small molecule antagonists, cell-based qHTS assay (AID 1963591; active means well fitted inhibition curve with a large enough effect in the signal ratio in the repeat runs, not every such curve was filed as active; the % refers to the signal ratio)
Procedure, shortened: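 First, CRE-bla HEK293T cells settled 18 h at 37 C. Next, compound and 0.25 uM final NKH477 were applied for 3 h. Last, LiveBLAzer B/G substrate was loaded for 2 h at room temperature.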

[19] = p53 small molecule agonists, cell-based qHTS assay with rat liver microsomes (AID 1963578)
Procedure, shortened: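 Read-out is beta-lactamase reporter fluorescence (LiveBLAzer, 2 h, room temperature, dark) in p53RE-bla cells treated 16 h at 37 C with compound, rat liver microsomes and NADPH, both 0.5 mg/mL final.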

[20] = p53 small molecule agonists, cell-based qHTS assay (AID 1963582; active means well fitted activation curve with a large enough effect in the signal ratio in the repeat runs, not every such curve was filed as active; the % refers to the signal ratio)
Procedure, shortened: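 16 h compound exposure (37 C) of p53 response element–bla cells, preceded by 5 h recovery at 37 C/5% CO2; read-out via LiveBLAzer B/G FRET substrate, 2 h RT, fluorescence intensity.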

Chain of KiSS-1 receptor (Homo sapiens) (Q969F8 whole entry, looked up): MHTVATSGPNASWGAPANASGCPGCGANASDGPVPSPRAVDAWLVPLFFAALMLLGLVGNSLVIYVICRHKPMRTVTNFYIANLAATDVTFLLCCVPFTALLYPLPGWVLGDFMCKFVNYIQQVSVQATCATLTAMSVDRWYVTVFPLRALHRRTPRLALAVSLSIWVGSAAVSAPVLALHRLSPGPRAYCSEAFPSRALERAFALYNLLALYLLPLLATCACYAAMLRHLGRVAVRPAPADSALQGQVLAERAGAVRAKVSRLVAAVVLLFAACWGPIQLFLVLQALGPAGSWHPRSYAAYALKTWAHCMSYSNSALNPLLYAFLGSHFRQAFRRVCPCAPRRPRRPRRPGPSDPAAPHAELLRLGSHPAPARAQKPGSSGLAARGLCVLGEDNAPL
Chain of Gonadotropin-releasing hormone receptor (Homo sapiens) (P30968 whole entry, looked up): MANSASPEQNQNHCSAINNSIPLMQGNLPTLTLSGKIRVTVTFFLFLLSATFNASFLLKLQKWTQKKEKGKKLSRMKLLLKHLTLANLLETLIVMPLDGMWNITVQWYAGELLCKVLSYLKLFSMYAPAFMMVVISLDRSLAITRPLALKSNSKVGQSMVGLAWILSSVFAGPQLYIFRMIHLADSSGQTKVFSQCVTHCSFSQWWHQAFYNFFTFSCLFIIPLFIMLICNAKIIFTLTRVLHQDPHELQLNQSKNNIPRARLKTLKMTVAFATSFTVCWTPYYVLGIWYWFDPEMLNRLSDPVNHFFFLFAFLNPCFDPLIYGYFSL
Chain of Beta-2 adrenergic receptor (Homo sapiens) (P07550 whole entry, looked up): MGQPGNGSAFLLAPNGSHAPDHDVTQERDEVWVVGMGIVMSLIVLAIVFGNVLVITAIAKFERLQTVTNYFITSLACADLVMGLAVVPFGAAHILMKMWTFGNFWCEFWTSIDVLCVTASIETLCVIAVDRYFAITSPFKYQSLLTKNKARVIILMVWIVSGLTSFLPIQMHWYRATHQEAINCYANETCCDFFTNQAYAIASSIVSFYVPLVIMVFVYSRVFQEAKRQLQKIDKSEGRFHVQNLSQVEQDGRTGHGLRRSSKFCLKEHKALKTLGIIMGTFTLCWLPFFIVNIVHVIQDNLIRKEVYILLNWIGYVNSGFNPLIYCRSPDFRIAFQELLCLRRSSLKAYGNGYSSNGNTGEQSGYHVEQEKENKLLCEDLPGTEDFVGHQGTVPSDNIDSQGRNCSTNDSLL
Chain of 5-hydroxytryptamine receptor 2A (Homo sapiens) (P28223 whole entry, looked up): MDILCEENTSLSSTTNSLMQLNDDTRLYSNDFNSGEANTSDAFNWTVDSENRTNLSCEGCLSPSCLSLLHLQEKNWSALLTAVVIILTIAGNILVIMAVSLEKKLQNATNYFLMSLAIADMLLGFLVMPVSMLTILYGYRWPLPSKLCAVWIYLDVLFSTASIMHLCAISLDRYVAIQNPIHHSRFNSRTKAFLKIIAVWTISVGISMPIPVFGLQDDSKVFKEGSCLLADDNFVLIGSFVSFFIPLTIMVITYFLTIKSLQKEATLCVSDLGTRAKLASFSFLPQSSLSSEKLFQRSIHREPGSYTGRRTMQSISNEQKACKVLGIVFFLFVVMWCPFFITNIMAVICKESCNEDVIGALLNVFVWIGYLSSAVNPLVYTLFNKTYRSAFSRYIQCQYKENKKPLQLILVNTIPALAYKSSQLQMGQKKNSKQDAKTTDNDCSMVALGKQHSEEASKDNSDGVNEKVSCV
Chain of D(2) dopamine receptor (Homo sapiens) (P14416 whole entry, looked up): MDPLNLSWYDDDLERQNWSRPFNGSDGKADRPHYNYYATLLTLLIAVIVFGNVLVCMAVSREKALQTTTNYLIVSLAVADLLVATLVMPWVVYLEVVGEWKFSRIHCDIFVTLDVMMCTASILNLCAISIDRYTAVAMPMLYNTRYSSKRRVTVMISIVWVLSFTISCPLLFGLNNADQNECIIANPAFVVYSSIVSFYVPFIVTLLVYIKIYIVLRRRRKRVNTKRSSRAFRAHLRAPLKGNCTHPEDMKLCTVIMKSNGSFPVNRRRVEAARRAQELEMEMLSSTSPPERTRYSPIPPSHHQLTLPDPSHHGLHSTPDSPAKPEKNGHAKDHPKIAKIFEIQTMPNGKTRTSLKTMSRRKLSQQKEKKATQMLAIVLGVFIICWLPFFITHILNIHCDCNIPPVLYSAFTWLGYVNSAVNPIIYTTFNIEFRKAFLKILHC
Chain of Muscarinic acetylcholine receptor M1 (Homo sapiens) (P11229 whole entry, looked up): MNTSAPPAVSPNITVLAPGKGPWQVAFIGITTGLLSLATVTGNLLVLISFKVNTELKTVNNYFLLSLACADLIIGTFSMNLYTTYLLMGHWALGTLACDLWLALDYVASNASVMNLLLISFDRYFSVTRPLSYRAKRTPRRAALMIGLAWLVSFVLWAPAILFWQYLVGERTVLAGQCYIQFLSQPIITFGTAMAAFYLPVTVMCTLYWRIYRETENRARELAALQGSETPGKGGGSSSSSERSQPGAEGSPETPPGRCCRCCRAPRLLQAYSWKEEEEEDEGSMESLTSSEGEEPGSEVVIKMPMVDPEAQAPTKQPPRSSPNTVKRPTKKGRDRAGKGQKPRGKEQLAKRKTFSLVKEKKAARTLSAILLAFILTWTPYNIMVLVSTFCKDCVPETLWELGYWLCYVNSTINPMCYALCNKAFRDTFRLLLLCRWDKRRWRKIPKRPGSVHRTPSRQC

| SMILES | Potency [1] | Potency [2] | Potency [3] | Potency [4] | Potency [5] | Potency [6] | Potency [7] | Potency [8] | Potency [9] | Potency [10] | Potency [11] | Potency [12] | Potency [13] | Potency [14] | Potency [15] | Potency [16] | Potency [17] | Potency [18] | Potency [19] | Potency [20] |
| --- | --- | --- | --- | --- | --- | --- | --- | --- | --- | --- | --- | --- | --- | --- | --- | --- | --- | --- | --- | --- |
| CCC1(c2ccc(N)cc2)CCC(=O)NC1=O (stereo unspecified) | inactive | inactive | inactive | inactive | inactive | inactive | inactive | inactive | inactive | inactive | inactive | inactive | – | – | – | – | – | – | – | – |
| Cc1cc(C)cc(C)c1 | inactive | inactive | inactive | inactive | inactive | inactive | – | inactive | inactive | – | inactive | inactive | inactive | inactive | inactive | inactive | inactive | inactive | – | – |
| Nc1ncn[nH]1 | inactive | inactive | inactive | inactive | inactive | inactive | inactive | inactive | inactive | inactive | inactive | inactive | – | – | inactive | inactive | inactive | inactive | – | – |
| Clc1ccccc1Cl | inactive | inactive | inactive | inactive | inactive | – | – | inactive | inactive | inactive | inactive | inactive | inactive | inactive | inactive | inactive | inactive | – | – | – |
| C[C@]12CC[C@H](O)CC1=CC[C@@H]1[C@@H]2CC[C@]2(C)C(=O)CC[C@@H]12 | inactive | inactive | inactive | inactive | inactive | inactive | inactive | inactive | inactive | inactive | inactive | inactive | – | – | – | – | – | – | – | – |
| C=C(C)[C@H]1Cc2c(ccc3c2O[C@@H]2COc4cc(OC)c(OC)cc4[C@@H]2C3=O)O1 | inactive and 29.8 nM (active) | 13.9 µM (active) and 13.7 µM (active) and inactive | inactive | inactive | inactive | inactive | inactive | – | inactive | inactive | inactive | inactive | – | – | – | – | – | inactive | – | – |
| CN(C)c1nc(=O)n(C2CCCCC2)c(=O)n1C | inactive | inactive | inactive | inactive | inactive | inactive | inactive | inactive | inactive | – | – | inactive | – | inactive | inactive | inactive | inactive | inactive | – | – |
| CC(C)C#N | inactive | inactive | inactive | inactive | inactive | inactive | – | inactive | inactive | inactive | inactive | inactive | inactive | inactive | inactive | inactive | – | – | – | – |
| C[C@@H]1O[C@@H](O[C@H]2C[C@@H](O)[C@]3(CO)[C@H]4[C@H](O)C[C@]5(C)[C@@H](C6=CC(=O)OC6)CC[C@]5(O)[C@@H]4CC[C@]3(O)C2)[C@H](O)[C@H](O)[C@H]1O | 730 nM (active) and 1.06 µM (active) | 163 nM (active) and 211 nM (active) | inactive | inactive | inactive | 68.8 nM (active) and inactive | 0.112 µM (active) | 0.126 µM (active) | inactive | inactive | inactive | – | – | – | – | – | – | – | – | – |
| N#CCBr | inactive | inactive | inactive | inactive | – | inactive | inactive | inactive | inactive | inactive | inactive | inactive | inactive | inactive | inactive | inactive | inactive | inactive | inactive | inactive |
| CCN(CC)C(=S)S | 27.5 µM (active) and 7.65 µM (active) and 13.7 µM (active) | inactive | inactive | inactive | inactive | 29.1 µM (active) and inactive | inactive | inactive | inactive | inactive | inactive | – | inactive | inactive | inactive | – | inactive | inactive | – | – |
| NNc1ccccc1 | inactive | inactive | inactive | inactive | inactive | inactive | inactive | inactive | inactive | – | inactive | – | – | – | – | – | inactive | inactive | – | – |
| C#CCN(C)[C@H](C)Cc1ccccc1 | inactive | inactive | inactive | inactive | inactive | inactive | inactive | inactive | inactive | inactive | – | inactive | – | – | – | – | inactive | inactive | – | – |
| O=c1nc(O)n(Cl)c(=O)n1Cl | inactive | inactive | inactive | inactive | inactive | – | inactive | inactive | inactive | – | inactive | inactive | inactive | – | inactive | inactive | – | inactive | – | – |
| CCC[N+]1(C)CCCC1 | inactive | inactive | inactive | inactive | inactive | inactive | inactive | inactive | inactive | inactive | inactive | inactive | – | inactive | inactive | – | inactive | inactive | – | – |
| Nc1c(Cl)cc([N+](=O)[O-])cc1Cl | inactive | inactive | inactive | inactive | inactive | inactive | – | inactive | inactive | inactive | inactive | inactive | inactive | inactive | inactive | inactive | inactive | inactive | – | – |
